From PubChem BioAssay (NCI)
This is part of a sample that, as a whole, favours compounds with a hit. Of some 79,000 tested, about 15% had one in any assay. A number with no mark means an inactive call. Calls of active or inactive are those of the source. Cut-off read from the data, not from the text of the source: active = growth inhibition above about 70%; inactive = the rest.

What was measured:
[1] = NCI Yeast Anticancer Drug Screen. Data for the rad50 strain (AID 155);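 note: 0% = growth of vehicle-only cultures of the same strain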; conditions: S. cerevisiae rad50 strain growth inhibition; at 50.0 µM; active compounds read high
Method in brief: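 Relative growth inhibition (compound vs vehicle) was measured in yeast with a defined repair-gene alteration.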

[2] = NCI Yeast Anticancer Drug Screen. Data for the mec2-1 strain (AID 157); conditions: S. cerevisiae mec2-1 strain, at 50.0 µM, active compounds read high
Method in brief: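 Yeast mec2-1 mutant treated with compound. Readout: growth inhibition vs vehicle controls.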

[3] = NCI Yeast Anticancer Drug Screen. Data for the sgs1 mgt1 strain (AID 161);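 note: 0% = growth of cultures given vehicle only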; conditions: S. cerevisiae sgs1 mgt1 strain, at 50.0 µM, active compounds read high
Method in brief: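 Mutant yeast exposed to compound; growth scored against vehicle-only wells.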

[4] = NCI Yeast Anticancer Drug Screen. Data for the cln2 rad14 strain (AID 165);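 note: 0% = growth equal to vehicle treated cultures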; conditions: S. cerevisiae cln2 rad14 strain, at 50.0 µM, active compounds read high
Method in brief: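 cln2 rad14 yeast strain; compound exposure; growth inhibition read vs vehicle controls.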

[5] = NCI Yeast Anticancer Drug Screen. Data for the bub3 strain (AID 167); conditions: S. cerevisiae bub3 mutant strain, at 50.0 µM, active compounds read high
Method in brief: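 Screening used yeast with an engineered genetic alteration affecting cell cycle control. Compound-exposed cultures were compared with vehicle cultures, and reduced growth was taken as inhibition.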

[6] = NCI Yeast Anticancer Drug Screen. Data for the mlh1 rad18 strain (AID 175); conditions: S. cerevisiae mlh1 rad18 strain growth inhibition; at 50.0 µM; active compounds read high
Method in brief: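 Yeast w/ defined DNA-repair lesions; compound exposure; growth vs vehicle controls → % inhibition.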

SMILES | growth inhibition [1] | growth inhibition [2] | growth inhibition [3] | growth inhibition [4] | growth inhibition [5] | growth inhibition [6]
CCCCCCCCCCCCOC(=O)NCCCl | -53% | -106% | -57% | -224% | -27.6% | -60.1%
CC(=O)Nc1ccc(C(O)/C(=N/N)c2nc3ccc(Cl)cc3[nH]c2=O)cc1 (stereo unspecified) | 9.15% | -8.9% | -6% | -1.1% | 5.55% | -26.9%
CC(C)C1CCC(O)CC1 (stereo unspecified) | -14.5% | 1.9% | -3.55% | -32.2% | 10.3% | 9.05%
CC(O)CN(CC(C)O)c1ccc2c(c1)Cc1ccccc1-2 (stereo unspecified) | -13.2% | -13.3% | 13.8% | -20.8% | 36% | -4.6%
CCc1cccc(Nc2ccccc2C(=O)O)c1 | 42% | 25.2% | 29.8% | -26.6% | -2.05% | -2.2%
COC1=CC(=O)O/C1=C(\OC)C1OC1c1ccccc1 (stereo unspecified) | -4% | -7.25% | 2.9% | -1.35% | -6.5% | -24.9%
CC(CCNC(=S)S)CC(C)(C)C.[Zn+2] (stereo unspecified) | 9.75% | 15.1% | -7.55% | -36% | -4.65% | -1%
CC1(C(N)=O)CCC1 | 1.8% | -15.4% | -18.4% | -24.1% | 10.2% | -20.9%
O=C(CC/[N+]([O-])=C/c1ccccc1)OCc1ccccc1 | 24.9% | 20.8% | 1.3% | 12% | 21.8% | 52.5%
CC1(C)CS(=O)(=O)C(=O)N1CCC(=O)O | 9.8% | 15.4% | 7.8% | 3.85% | 6.45% | 24.9%
CN1C(=O)N(C)C2(CCN(CC(CC3OCCO3)c3ccc(F)cc3)CC2)C1=O (stereo unspecified) | -15.8% | 7.85% | 0.4% | 2.5% | -6.8% | -1.55%
COc1cccc2c1C(=O)OC2c1cccc2ccccc12 (stereo unspecified) | 10.5% | -7.45% | 7.25% | 28.2% | 4.3% | 16%
COc1cccc2c1C(=O)c1c(O)c3c(c(O)c1C2=O)C[C@@](O)(c1csc(-c2ccncc2)n1)C[C@@H]3OC1CC(N)C(O)C(C)O1 (stereo partly specified) | 22.8% | 15.4% | 17.2% | 32.2% | -2.25% | 25.8%
Nc1nc(N)c(N=Nc2ccccc2[N+](=O)[O-])c(=O)[nH]1 | 5.85% | -15.8% | 2.4% | -4.95% | 11.1% | -1.05%
CCN(CC)CCC(=O)O[C@H]1CC[C@H](CC(C)[C@H]2CC(=O)C(C)C=C(C)[C@H](OC(=O)CCN(CC)CC)C(OC)C(=O)[C@@H](C)CC(C)/C=C/C=C/C=C(C)C(OC)CC3CC[C@H](C)[C@](O)(O3)C(=O)C(=O)N3CCCCC3C(=O)O2)CC1OC (stereo partly specified) | 89.6% (active) | 91.8% (active) | 92.8% (active) | 89.3% (active) | 91.5% (active) | 86.5% (active)
CNc1ccn(C2OC(CO)C(O)C2SC(C)(C)C)c(=O)n1 (stereo unspecified) | 6.15% | 0.25% | 13.7% | 9.1% | 0.45% | 28.6%
CCOC(=O)c1cc(CC)sc1N | -1.55% | -9.75% | 10.7% | -10.2% | 12.2% | -12.5%
CN(C)c1ncnc2c1cnn2-c1ccc(Cl)cc1 | -6.15% | -6.2% | -9.3% | -36.6% | -0.95% | -8.45%
NCCNC(=O)Cc1cccs1 | 1.5% | -8.5% | -12.4% | -21.6% | 4.45% | -0.8%
CCCC(=O)OCc1ccc(Cl)cc1 | 24.6% | 12.8% | 6.9% | 5.15% | 6.55% | 3.35%
CN(C)CCCCC(C#N)(c1ccccc1)c1ccccc1 | 16.3% | 18.8% | 16.6% | 12.7% | 26.5% | 38.5%
